{"source": "PubChem BioAssay AID449748", "about": "(Broad Institute, 2010)", "note": "About 2,200 (100%) of roughly 2,200 compounds were called active. The set was probably picked from earlier hits. The list shows a part of the results. Potency and affinity values are given separately. Inconclusive results are not listed. How the calls were made is not given here.", "data": [{"assay": "PubChem AID 449748", "conditions": "cancer stem cell-like cells viability, luminescence; series mostly up to 19.5 µM; activity change, negative = inhibition: at the top concentration", "values": [{"molecule": "CSc1ccccc1C(=O)Nc1cc(C)ccc1C", "activity change, negative = inhibition": "31.1% (inactive)"}]}]}
